{"source": "paper PMC6212790", "about": "“How bacterial xenogeneic silencer rok distinguishes foreign from self DNA in its resident genome”", "note": "In all, about 33,000 sequences were measured (“e-score”: median about -0.038, highest 2% from about 0.33 on). The list comes from a sample in which the highest values are over-represented; it also holds similar and randomly drawn sequences."}
{"molecular_target": "T1, GST-Rok-C97-191 (Bacillus subtilis subsp. subtilis str. …, UniProt O34857 97-191)", "T1 sequence": "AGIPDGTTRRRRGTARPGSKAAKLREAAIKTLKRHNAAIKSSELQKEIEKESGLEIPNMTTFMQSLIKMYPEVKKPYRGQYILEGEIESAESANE", "assay": "protein binding microarray; Rok is a gene silencer of Bacillus subtilis; high values mean tight binding", "conditions": "protein: recombinant; tags: GST (pTH5325, pDEST15-Magic modified); dsDNA, one strand shown", "procedure,_shortened": "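Each has a 25-mer constant primer and a 35-mer variable part from a de Bruijn sequence of order 10, covering every non-palindromic 8-mer at least 32 times (palindromic 16). Preference for each 8-mer is given as a rank-based, unitless enrichment score (E-score). Its range runs from 0.5 (most favored) to −0.5 (most disfavored).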", "units": {"binding signal": "E-score"}}
{"sequence": "ATATACAC", "binding signal": 0.289}
{"sequence": "AGCCTTAT", "binding signal": -0.11}
{"sequence": "ACGGTAGT", "binding signal": 0.408}
{"sequence": "ACTATAGT", "binding signal": 0.411}
{"sequence": "CGAAATTA", "binding signal": 0.31}
{"sequence": "CCAGGTAG", "binding signal": 0.0315}
{"sequence": "AAATTATA", "binding signal": 0.389}
{"sequence": "AAGTACTA", "binding signal": 0.385}
{"sequence": "CAGTAACA", "binding signal": 0.114}
{"sequence": "CGAAGTCC", "binding signal": -0.0993}
{"sequence": "TTGCCAAA", "binding signal": 0.142}
{"sequence": "GGAATATA", "binding signal": 0.377}
{"sequence": "TCATCTAA", "binding signal": -0.0045}
{"sequence": "CTACATAC", "binding signal": 0.274}
{"sequence": "TAAAGATA", "binding signal": 0.27}
{"sequence": "CTTTGTAC", "binding signal": 0.249}
{"sequence": "ATGTAAAA", "binding signal": 0.351}
{"sequence": "AGATATTA", "binding signal": 0.356}
{"sequence": "GAGTTTAA", "binding signal": 0.0511}
{"sequence": "GAGTTATA", "binding signal": 0.213}
{"sequence": "ATCCGTAA", "binding signal": -0.0485}
{"sequence": "AGCATAAA", "binding signal": 0.179}
{"sequence": "GAAAGTGC", "binding signal": -0.0315}
{"sequence": "CACTAATC", "binding signal": 0.1}
{"sequence": "CCAGTTGA", "binding signal": -0.091}
{"sequence": "CGTACGTA", "binding signal": 0.05}
{"sequence": "ATAGTTTA", "binding signal": 0.354}
{"sequence": "AAGATATA", "binding signal": 0.347}
{"sequence": "AATAGGGT", "binding signal": 0.0409}
{"sequence": "CATCTACG", "binding signal": -0.0119}
{"sequence": "GTTCAGCA", "binding signal": 0.0486}
{"sequence": "GAATTCAC", "binding signal": 0.074}
{"sequence": "AAGTAGTA", "binding signal": 0.358}
{"sequence": "GCGAGTTA", "binding signal": 0.0475}
{"sequence": "CGTATCAA", "binding signal": 0.0404}
{"sequence": "ACGGAAAG", "binding signal": -0.117}
{"sequence": "AAAAGAGA", "binding signal": 0.147}
{"sequence": "ACGACCGT", "binding signal": 0.00992}
{"sequence": "ATAACTAG", "binding signal": 0.232}
{"sequence": "CTATATCC", "binding signal": 0.17}
{"sequence": "AATTATAT", "binding signal": 0.398}
{"sequence": "CAAGGTGA", "binding signal": -0.134}
{"sequence": "AATTAATA", "binding signal": 0.305}
{"sequence": "CCTACCAG", "binding signal": 0.0329}
{"sequence": "CTAAGTCA", "binding signal": -0.0334}
{"sequence": "AAAATCTG", "binding signal": 0.00361}
{"sequence": "AATTTCTC", "binding signal": 0.198}
{"sequence": "AACTAGGG", "binding signal": -0.0014}
{"sequence": "ATAGATAT", "binding signal": 0.415}
{"sequence": "AAGATAAT", "binding signal": 0.339}
{"sequence": "CTATCTTA", "binding signal": 0.227}
{"sequence": "AAACTATC", "binding signal": 0.36}
{"sequence": "AGAGTAGG", "binding signal": -0.15}
{"sequence": "CCTAGTAC", "binding signal": 0.0475}
{"sequence": "TACATGTA", "binding signal": 0.417}
{"sequence": "TTCAACAA", "binding signal": 0.0826}
{"sequence": "ATTTTCCA", "binding signal": 0.105}
{"sequence": "AGCGTTCC", "binding signal": -0.026}
{"sequence": "GTAATACA", "binding signal": 0.258}
{"sequence": "AGGTTCAC", "binding signal": -0.111}
{"sequence": "ACCCTTAT", "binding signal": 0.126}
{"sequence": "AATCCTTA", "binding signal": 0.107}
{"sequence": "AATAGATT", "binding signal": 0.352}
{"sequence": "GTCGAGGA", "binding signal": -0.0836}
{"sequence": "AAGCAAGT", "binding signal": -0.0255}
{"sequence": "CAGTAGTC", "binding signal": -0.151}
{"sequence": "CAGCTACA", "binding signal": 0.0422}
{"sequence": "ATATACAG", "binding signal": 0.317}
{"sequence": "ATAGGTAA", "binding signal": 0.225}
{"sequence": "ATAATTTC", "binding signal": 0.36}
{"sequence": "AAGTGTCG", "binding signal": 0.0859}
{"sequence": "CCTTTTCC", "binding signal": -0.198}
{"sequence": "ATAGTAGA", "binding signal": 0.355}
{"sequence": "ATCTACTA", "binding signal": 0.456}
{"sequence": "CAGGGATC", "binding signal": -0.151}
{"sequence": "CCTATTCG", "binding signal": -0.0809}
{"sequence": "CCATTAAA", "binding signal": -0.149}
{"sequence": "ACATAGAC", "binding signal": 0.0775}
{"sequence": "GAACGTTA", "binding signal": 0.178}
{"sequence": "TAATACTA", "binding signal": 0.401}
{"sequence": "AGGTAAAT", "binding signal": 0.247}
{"sequence": "AAATTTCT", "binding signal": 0.203}
{"sequence": "CTATTTTA", "binding signal": 0.302}
{"sequence": "CTCGCTCA", "binding signal": -0.0517}
{"sequence": "GAAACTAC", "binding signal": 0.46}
{"sequence": "ACGGGAGA", "binding signal": -0.12}
{"sequence": "GCGTAGAC", "binding signal": -0.111}
{"sequence": "ACGTCGAT", "binding signal": 0.108}
{"sequence": "CGATCTAA", "binding signal": -0.0333}
{"sequence": "TGAGGTAA", "binding signal": 0.126}
{"sequence": "CGTGGTCA", "binding signal": -0.0431}
{"sequence": "CTAAGTAA", "binding signal": 0.266}
{"sequence": "GAAATATA", "binding signal": 0.305}
{"sequence": "GCGTGAGA", "binding signal": -0.00817}
{"sequence": "ATTATAGC", "binding signal": 0.189}
{"sequence": "GTAGTGTA", "binding signal": 0.118}
{"sequence": "AGAAGCGA", "binding signal": -0.104}
{"sequence": "AGTAGCTG", "binding signal": 0.233}
{"sequence": "TGCGACAA", "binding signal": -0.0569}
{"sequence": "ATATCTTA", "binding signal": 0.26}
{"sequence": "CATATAGA", "binding signal": 0.144}
{"sequence": "CAATAAAA", "binding signal": 0.239}
{"sequence": "AATTTATG", "binding signal": 0.209}
{"sequence": "CATATACC", "binding signal": 0.222}
{"sequence": "GATATAGC", "binding signal": 0.0553}
{"sequence": "ACCATTGG", "binding signal": -0.182}
{"sequence": "ATCCAGCG", "binding signal": -0.106}
{"sequence": "CGGTAGAA", "binding signal": 0.411}
{"sequence": "ATTATTAG", "binding signal": 0.325}
{"sequence": "AGTCAGTA", "binding signal": 0.149}
{"sequence": "CGTCGCTC", "binding signal": -0.161}
